B1: chr12:8945443:8945444:+_ENSMUSG00000020585_ENSMUST00000020909|mus_mus|motif|central (ssRNA)
RNA: GGGAGUUCUACAGUCCGACGAUCUGGAAACGUACAAAUGAGAAGCAUGCAACCAUCAUCUUCCACAGUCAAGUCAAACUGCGGUUUCUCUCUCUCUCCUGUUUCAUAGAGCUGGAAACUGCAGGUGUUAUACCCAACCUAUUCCAACAGAGGAUUGAGCAUCA
B2: 117863777_117864697_1263_CDS_ENSMUSG00000017715_ENSMUST00000132676|mouse|control|control (ssRNA)
RNA: GGGAGUUCUACAGUCCGACGAUCGCGGUCCUGGCGGUUGGUGAAGUAUGAGUCACUCAGGUUUGCACCACUCAGGAUGACGUUGUUGUCAAAGAGGUACACCUUGAUGUGCUGGAGGCCGAUGGUCUCAUUGAAGCGCUCAGGCAACAGAGGAUUGAGCAUCA
B3: chr6:41757443:41757444:+_ENSG00000214736_ENST00000398881|hu_mus|hu_hu_hu_mus_False|1_68 (ssRNA)
RNA: GGGAGUUCUACAGUCCGACGAUCGAACCGUGCAGAGGCAACAUCUCAGCCGACACUGGGGGAUGGGGGAACAAAAGGGGGGGGUUCAGGCAAGGAGAGGGAGUCAACUUCAGCUGCCACUCAGGUAGGAUCUUGUGGGGCACACAACAGAGGAUUGAGCAUCA
B4: chr10:77750680:77750681:-_ENSMUSG00000001211_ENSMUST00000139282|mus_hu|FALSE|FALSE (ssRNA)
RNA: GGGAGUUCUACAGUCCGACGAUCGCGGCGGUAGAGCUGCUUGCUGACCGGCCAGAGCGCCAGCGUGCACAGCUGGACGAAGUUGAUGACCAGACCACUCACCACGAAGACAAAGCCGACCAGCAGGUGCAGCACGAACUGGGUCAACAGAGGAUUGAGCAUCA
B5: chr6:41757443:41757444:+_ENSG00000214736_ENST00000398881|hu_mus|hu_hu_hu_mus_False|18_28 (ssRNA)
RNA: GGGAGUUCUACAGUCCGACGAUCGAACCGUGCAGAGGCAACAUCUCAGCCGACACUGGGGGAUGGGGGGGCAGUGGGGGGGGGUUCAGGCAAGGAGAGGGAGUCAACCCAUCUGAAUCAAACUUCAGGAUCUUGUGGUCACAGCAACAGAGGAUUGAGCAUCA
B6: chr10:127876205:127876206:+_ENSMUSG00000025373_ENSMUST00000096386|mus_mus|FALSE|FALSE (ssRNA)
RNA: GGGAGUUCUACAGUCCGACGAUCGGGGCCACCGAGGCAACACAGACACCCUCUUGAGGCAGUGCCGUUCUGGAUCAGCAGAGCCAGACAGCAGCUUCCUGCUGAGUGUACGAACACCAGUGCUCUCACGCCCACCCCUUCCUUCAACAGAGGAUUGAGCAUCA
B7: 53565353_53565853_12282_CDS_ENSG00000086758_ENST00000262854|human|control|control (ssRNA)
RNA: GGGAGUUCUACAGUCCGACGAUCCCCAUCAGCAAGGUGGGUCGUGGACUGCCGUAGGAUCUGGUUUAACACAGUGCGGUGAGUCUCUGCAAAGCGAAGGAACUUCUGUGUGUCAGGGGGCAGGCUUGAGGAGAUGUGCAUAGACAACAGAGGAUUGAGCAUCA
B8: chr6:41757443:41757444:+_ENSG00000214736_ENST00000398881|hu_mus|hu_hu_hu_mus_False|58_58 (ssRNA)
RNA: GGGAGUUCUACAGUCCGACGAUCGAACCGUGCAGAGGCAACAUCUCAGCCGACACUGGGGGAUGGGGGGGCAGUGGGAAACUAGGCAGGCAAGGAGAGGGAGUCAACUUCAGCUGCCACUCAGGUAGGAUCUUGUGGUCACAGCAACAGAGGAUUGAGCAUCA
B9: chr7:133639990:133639991:-_ENSMUSG00000032637_ENSMUST00000167759|mus_hu|FALSE|FALSE (ssRNA)
RNA: GGGAGUUCUACAGUCCGACGAUCGGUAGAGAGUUCUUUUACAUCUGUGGGGGCCAGGGAGAUCUUUGGAGAAGCUGGAGAAAUGGAGCCCACUCCAGGAUCUGAGACUGAUGAGGUCACAGGGAUGGAGGCUGAAGAGGUUGGCAACAGAGGAUUGAGCAUCA
B10: 66332798_66333947_12362_CDS_ENSMUSG00000038664_ENSMUST00000042824|mouse|control|control (ssRNA)
RNA: GGGAGUUCUACAGUCCGACGAUCUUCACCACUUUCUGUCAAGGCCAUUGAGUGCCCAUCUGAGCCACAGGAAGUCACCAGCUGGGUCACCACAAAACCUUGUAGGGCUGAAAUCACAGUCAGCACAUGAAGGUCGUCUGAAUUCAACAGAGGAUUGAGCAUCA
B11: chr6:41757443:41757444:+_ENSG00000214736_ENST00000398881|hu_mus|hu_hu_hu_mus_False|28_28 (ssRNA)
RNA: B5 RNA with U117C, C118A, A119C, A120U, A121C, C122A, U123G, U124G, C125U
B12: chr6:41757443:41757444:+_ENSG00000214736_ENST00000398881|hu_mus|hu_hu_hu_mus_False|1_38 (ssRNA)
RNA: GGGAGUUCUACAGUCCGACGAUCGAACCGUGCAGAGGCAACAUCUCAGCCGACACUGGGGGAUGGGGGGGCAGUGGGGGGGGGUUCAGGCAAGGAGAAGAAAAGUGCUUCAGCUGCCACUCAGGUAGGAUCUUGUGGGGCACACAACAGAGGAUUGAGCAUCA
B13: chr15:43699750:43699751:-_ENSG00000067369_ENST00000382044|hu_hu|motif|central (ssRNA)
RNA: GGGAGUUCUACAGUCCGACGAUCACACUUCAGCACCGAGGCUGGGCAUGAGGGGUCCGUCACCACCACAUCAAAUACCCCGGAAGCAAUAUCUUUGUUAUGGGCACUUGAAUGGUGCUGCUUCACAGAGGCUGCACCACCAGUCAACAGAGGAUUGAGCAUCA
B14: chr6:41757443:41757444:+_ENSG00000214736_ENST00000398881|hu_mus|hu_hu_hu_mus_False|28_38 (ssRNA)
RNA: GGGAGUUCUACAGUCCGACGAUCGAACCGUGCAGAGGCAACAUCUCAGCCGACACUGGGGGAUGGGGGGGCAGUGGGGGGGGGUUCAGGCAAGGAGAAGAAAAGUGCCCAUCUGAACACUCAGGUAGGAUCUUGUGGUCACAGCAACAGAGGAUUGAGCAUCA

The source of these data is publication PMC12136788.

Substitutions are numbered along the chain they refer to. In all, about 24,000 sequences were measured (“enrichment r”: median about 0.99, highest 2% from about 3.7 on). The sample holds the highest values, similar sequences and a random draw of the others, so the mix is not that of the screen.

The target of the assay is T1, UNK ZnF1-3 (human, UniProt Q9C0B0 31-174).
T1 sequence: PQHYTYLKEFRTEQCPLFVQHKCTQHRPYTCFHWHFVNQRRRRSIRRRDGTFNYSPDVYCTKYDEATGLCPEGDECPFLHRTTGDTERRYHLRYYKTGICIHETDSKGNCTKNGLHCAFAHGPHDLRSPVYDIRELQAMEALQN
Briefly: nsRBNS (natural sequence RNA bind-n-seq); RBNS binding buffer (assumed for nsRBNS): 25 mM Tris pH 7.5, 150 mM KCl, 3 mM MgCl2, 0.01% Triton X-100, 500 ug/ml BSA, 20 U/ml SUPERase-In, 4 C; UNK is unkempt and MSI1 is Musashi-1; names of the RNAs are library labels; protein concentration not given here; high values mean tight binding.
B1 gave a binding signal of 0.736 enrichment R.

B2: the binding signal stood at 0.897 enrichment R.

For B3, the binding signal came to 3.16 enrichment R.

B4 came in with a binding signal of 0.809 enrichment R.

On to B5, for which the binding signal was 5.1 enrichment R.

B6: the binding signal was determined as 1.13 enrichment R.

Regarding B7, the binding signal was 1.49 enrichment R.

For the molecule B8, the binding signal worked out at 2.2 enrichment R.

Consider B9, for which the binding signal is 2.03 enrichment R.

The molecule B10 had a binding signal of 0.824 enrichment R.

With B11, the binding signal stood at 5.01 enrichment R.

On to B12, for which the binding signal amounted to 4.72 enrichment R.

In turn, B13 showed a binding signal of 0.852 enrichment R.

With B14, the binding signal worked out at 3.96 enrichment R.
